Among all 310,000 compounds or so, about 14,000 (4.5%) showed an effect of 50% or more. The effect is printed as a negative number. The sample holds strong results, similar compounds and a random draw of the others, so the mix is not that of the screen.
Biological target: human ether-à-go-go-related gene (hERG) potassium channel (human, UniProt Q12809)
Test: primary screen, population patch clamp on CHO cells stably expressing hERG; higher = less effect of the substance
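Also: peak tail current of the secondary pulse compared with the same well before compound.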

human ether-à-go-go-related gene (hERG) potassium channel, sequence (Q12809 whole entry, looked up): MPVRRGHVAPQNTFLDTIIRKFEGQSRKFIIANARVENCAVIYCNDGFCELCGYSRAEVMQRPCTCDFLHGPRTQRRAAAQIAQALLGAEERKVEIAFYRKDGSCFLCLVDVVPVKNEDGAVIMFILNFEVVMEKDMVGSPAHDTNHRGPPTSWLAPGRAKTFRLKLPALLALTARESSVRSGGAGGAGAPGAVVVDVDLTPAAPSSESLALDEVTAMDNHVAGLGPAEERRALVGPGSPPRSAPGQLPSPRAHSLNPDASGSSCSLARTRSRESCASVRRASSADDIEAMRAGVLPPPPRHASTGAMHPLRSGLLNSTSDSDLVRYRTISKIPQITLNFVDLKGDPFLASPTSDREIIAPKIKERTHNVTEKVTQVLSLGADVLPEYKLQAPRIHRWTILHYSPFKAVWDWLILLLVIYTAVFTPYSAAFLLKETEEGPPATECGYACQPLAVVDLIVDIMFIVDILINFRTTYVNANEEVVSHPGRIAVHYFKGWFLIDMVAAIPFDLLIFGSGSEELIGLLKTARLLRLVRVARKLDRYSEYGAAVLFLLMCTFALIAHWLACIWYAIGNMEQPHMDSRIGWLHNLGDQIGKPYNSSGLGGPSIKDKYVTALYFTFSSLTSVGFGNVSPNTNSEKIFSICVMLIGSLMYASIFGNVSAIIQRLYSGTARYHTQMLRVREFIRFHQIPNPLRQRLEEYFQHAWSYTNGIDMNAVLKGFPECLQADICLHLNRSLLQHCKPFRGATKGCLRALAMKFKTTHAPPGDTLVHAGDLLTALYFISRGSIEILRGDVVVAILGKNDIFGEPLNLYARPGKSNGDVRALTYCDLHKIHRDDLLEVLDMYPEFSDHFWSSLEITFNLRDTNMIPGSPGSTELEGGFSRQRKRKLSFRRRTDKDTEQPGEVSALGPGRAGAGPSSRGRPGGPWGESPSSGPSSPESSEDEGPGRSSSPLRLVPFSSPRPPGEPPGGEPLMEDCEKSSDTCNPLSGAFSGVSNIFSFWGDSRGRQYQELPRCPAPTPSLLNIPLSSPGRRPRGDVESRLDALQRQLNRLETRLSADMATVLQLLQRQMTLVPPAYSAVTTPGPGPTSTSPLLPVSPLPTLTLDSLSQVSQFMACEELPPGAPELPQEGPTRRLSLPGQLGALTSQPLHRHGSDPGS

Structure (SMILES) | hERG current change (%, negative = inhibition) at 10uM [%]
O=C(COc1ccc(Cl)cc1)N1CCN(c2ccc([N+](=O)[O-])c(N3CCCCC3)c2)CC1 | 2.92
CCN1CCN(CCc2nc3cc(NC(=O)COc4ccccc4)ccc3n2C)CC1 | -49.8
CCOC(=O)C1(CCCc2ccccc2)CCN(C(=O)CN2C(=O)CSC2=O)CC1 | -4.63
CC(C)C(NC(=O)/C=C/c1ccc(F)cc1)C(C)C | 16.1
Cc1ccc(/C=N/NC(=O)c2cc(-c3cccnc3)nc3ccccc23)cc1 | -5.06
Cc1cc(C)cc(NC(=S)NCCN(C2CCCCC2)C2CCCC2)c1 | -69.6
Cc1ccc(N(C(=O)Cn2nnc3ccccc32)C(C(=O)NCc2ccccc2)c2ccccn2)cc1 (stereo not shown) | -45.5
Cc1nc(SCn2nnc3ccccc3c2=O)nc(C)c1C | -12.3
COc1ccc(SC[C@H](CC(C)C)N2CCN(C)CCC2=O)cc1 | -36.3
O=[N+]([O-])c1ccc(/C=N\N2CCN(c3ccc(Cl)cc3)CC2)cc1 | 16.8
O=C1c2ccccc2C(=O)N1CCCn1ccnc1 | 17.1
COc1ccc(N2CC(C(=O)N3CCOCC3)CC2=O)cc1 (stereo not shown) | 18.3
Cc1nnc(NC(=O)C2CCN(C(=O)c3ccco3)CC2)s1 | 13.4
O=C(N/C(=C\c1ccc(F)cc1)C(=O)N1CCCCCC1)c1ccccc1 | -11.6
CC(C)CNc1c2c(nc3ccccc13)CCC2.Cl | -69.2
CCOC(=O)N1CCC(NC(=O)c2ccc3c(Cl)c4c(nc3c2)CCCC4)CC1 | -36.6
O=C(COc1cccc([N+](=O)[O-])c1)NN1C(=O)c2ccccc2C1=O | -5.95
CCOC(=O)C1(CCOc2ccccc2)CCN(Cc2cccc(OC)c2)CC1 | -76.1
COc1cccc(C2CC(c3c(F)cccc3Cl)n3nc(N)nc3N2)c1 (stereo not shown) | -2.6
COc1ccccc1OCCNCC(O)COc1cccc2[nH]c3ccccc3c12 (stereo not shown) | -65.6
Cc1nn(-c2ccccc2)c(N2CCCC2)c1/C=C1\N=C(c2ccccc2)OC1=O | 11.7
O=C(NCCc1nccs1)C1CCC(=O)N(CCc2ccc(Cl)cc2)C1 (stereo not shown) | -31.6
Cc1c(C(=O)N2CCN(CCc3ccccn3)CC2)oc2ccc(Cl)cc12 | -81.1

Structure (SMILES) | hERG current change (%, negative = inhibition) at 10uM [%]
Cc1c(C(=O)N2CCN(c3ccccc3)CC2)sc2ncnc(N3CCC(C)CC3)c12 | -29.9
Cn1cccc1/C=N\NC(=O)C1COc2ccc(C(C)(C)C)cc2O1 (stereo not shown) | -3.42
CN1CCN(c2ccccc2NC(=O)COc2ccccc2)CC1 | -48.4
COc1ccc(NC(=O)c2ccc(-n3c(C)ccc3C)cc2)c(OC)c1 | -24.3
Cc1nn(C)c(Oc2cccc(Cl)c2)c1C#N | 8.31
CN1CCN(c2ccc([N+](=O)[O-])cc2/C=N/NC(=O)c2cccc([N+](=O)[O-])c2)CC1 | -54
Cc1nc(S(=O)(=O)Cc2ccccc2Cl)nc2c1CCC2 | 24.1
CC1(C)CC(=O)C(C(=O)c2ccccc2)C(=O)C1Cl (stereo not shown) | 3.06
COc1ccc(/C=N\NC(=O)COc2ccccc2Cl)cc1Cn1nc(C)cc1C | 8.15
O=C(NC1CCS(=O)(=O)C1)c1ccc(S(=O)(=O)N2CCCCC2)cc1 (stereo not shown) | 1.86
CC(C)(O)C#Cc1ccc(C(=O)N2CCN(c3ccc(Cl)cc3)CC2)cc1 | -9.19
COc1ccc(C2=NO[C@@H]3C(=O)N(Cc4ccccc4)C(=O)[C@H]23)cc1OC | -1.95
CCCCC(O)CN1CCC(c2ccccc2)CC1 (stereo not shown) | -56.6
CCOc1ccc(NC(=O)NCCCn2c(C)nc3cc(C)c(C)cc32)cc1 | -55.5
CCN1CCN(C(=S)Nc2cccc(C(F)(F)F)c2)CC1 | -7.79
O=C(Nc1ccc(N2CCN(C(=O)c3cccs3)CC2)cc1)c1ccco1 | 17.7
CSCCC(NC(=O)c1ccc([N+](=O)[O-])cc1Cl)C(=O)OC(C)C(=O)NCc1ccco1 (stereo not shown) | -61.7
O=C(CCC(=O)N1CCN(c2ccc(F)cc2)CC1)c1ccc(F)cc1 | -69.4
CN(CC(=O)Nc1ccccc1Br)C(=O)CN1CCN(c2ccccc2Cl)CC1 | -29.6
COc1ccc2ccc(O)c(CN3CCN(S(=O)(=O)c4cc([N+](=O)[O-])ccc4C)CC3)c2c1 | -4.29
OCC1(Cc2cccc(Cl)c2)CCCN(Cc2ccc3cc(F)ccc3n2)C1 (stereo not shown) | -23.8
O=C(Nc1ccccc1N1CCN(C(=O)c2ccccc2)CC1)c1cc(Br)ccc1Cl | -55.6
CC(C)[C@@H](COc1ccccc1)N1CCN(Cc2ccccc2)CCC1=O | -29.6

Structure (SMILES) | hERG current change (%, negative = inhibition) at 10uM [%]
O=C(C1CCCCC1)N1CCCc2ccccc21 | -5.03
Cc1ccc(OCC(=O)NNC(=S)NC(=O)C2CC2)c(C)c1 | 23.2
Cc1ccc(S(=O)(=O)N(CC(O)CN2CCOCC2)c2cccc([N+](=O)[O-])c2)cc1 (stereo not shown) | -34.5
Cc1ccc(N(Cc2ccccc2)C(=O)c2ccc(F)c(S(=O)(=O)N3CCOCC3)c2)cc1 | -82.7
O=C(NCCCn1ccnc1)c1ccc(Cl)s1 | 5.72
O=C1OC(c2ccc(Br)cc2)=N/C1=C\c1ccco1 | 26.3
O=C(NN1C(=O)C2C3C=CC(C4CC34)C2C1=O)c1ccccc1Cl (stereo not shown) | 0.861
CC(C)CNC(CC(=O)Nc1cccc([N+](=O)[O-])c1)C(=O)O (stereo not shown) | -1.01
COc1cc(C#N)ccc1OCC(=O)Nc1cccc(S(=O)(=O)N2CCCC2)c1 | -44.4
Cc1cccc(Nc2c3c(nc4ccccc24)CCC3)c1.Cl | -71.5
CC(C)c1ccc(N(CCc2ccccn2)C(=O)C(C)(C)C)cc1 | -5.99
CCCC(=O)Nc1nnc(SCC(=O)NCc2cccs2)s1 | 8.39
COCC(=O)N1CCN(c2cccc(Cl)c2)CC1 | -8.46
CCN1C(=O)c2cccc3c(S(=O)(=O)NCC4CCCO4)ccc1c23 (stereo not shown) | 1.95
CC(C)c1ccc(S(=O)(=O)N2CCN(C(=O)CN3C(=O)NC(C)(c4ccccc4)C3=O)CC2)cc1 (stereo not shown) | -31.6
CC1Cc2ccccc2N1C(=S)NC(=O)c1ccco1 (stereo not shown) | 16.2
O=C(N/N=C/c1ccccn1)c1cccc(NC(=O)c2ccccc2Cl)c1 | -4.9
O=C(CN1C(=O)NC2(CCCC2)C1=O)N1CCN(S(=O)(=O)c2ccccc2[N+](=O)[O-])CC1 | 7.61
O=c1[nH]c(CN2CCNCC2)nc2ccccc12 | -23.4
Cc1ccc(SCCNC(=O)/C=C/c2ccc(Cl)cc2)cc1 | -0.0121
COc1cc(Cl)c(C)cc1NC(=O)c1ccccc1NC(=O)CN1CCOCC1 | -58.7

Reference: paper PMC4336329 (PLoS ONE, 2015)
